This note sets out measurements from PubChem BioAssay (Tox21).

“And” between values parts separate entries of the source, which are not always exact repeats. Equal entries are not always repeated. Inconclusive results are not listed. A call without a number means that no potency is given here. The source made the active and inactive calls. The call rests on the fitted dose curve; in most records, active means well fitted inhibition curve with a large enough effect in the repeat runs; inconclusive means weak or mixed curves, or effect the other way; inactive means no such curve, though single readings can be large or run the other way.
Potency means the concentration at half of the fitted maximal effect.

The target in this experiment is Nuclear receptor subfamily 1 group I member 3 (Homo sapiens) (UniProt Q14994). Put plainly: qHTS assay to identify small molecule antagonists of the constitutive androstane receptor (CAR) signaling pathway (AID 1224838).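 Further: HepG2 cells stably expressing hCAR with CYP2B6 luciferase reporter stimulated by CITCO; nearly all actives have a fitted effect of over 40% in size.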 The settings on record: HepG2-CYP2B6-hCAR luciferase, CITCO-stimulated, 24 h; series mostly up to 92.4 µM. From the text: U.S. Tox21 Program National Center for Advancing Translational Sciences [NCATS] NIH Chemical Genomics Center [NCGC] U.S. Environmental Protection Agency [EPA] National Institutes of Environmental Health Sciences [NIEHS] National Toxicology Program [NTP] U.S. Food and Drug Administration [FDA] Tox21 Assay Overview: The constitutive androstane receptor (CAR) is a nuclear receptor which regulates multiple drug metabolizing enzymes (DMEs) and transporters. Activating CAR will generally increase the transcription and subsequent translation of CYP2B6 and CYP3A4. These two DMEs represent about 50% of the drug metabolizing potential in the body. When CAR is deactivated, the metabolizing potential in the body will decrease, subsequently increasing the toxicity in the body or lowering the therapeutic potential of a pro-drug. Recently, there have also been studies performed indicating CARs role in energy metabolism and cancer therapy. Therefore, inhibiting CARs activity could have a potential effect on diabetes and cancer. Identifying environmental toxins and compounds which modulate CAR, through the use of the Tox21 10K compound collection, will be an important step in determining the toxicity and potential therapeutic effects these factors will have on the human body.
Chain of Nuclear receptor subfamily 1 group I member 3 (Homo sapiens) (Q14994 whole entry, looked up): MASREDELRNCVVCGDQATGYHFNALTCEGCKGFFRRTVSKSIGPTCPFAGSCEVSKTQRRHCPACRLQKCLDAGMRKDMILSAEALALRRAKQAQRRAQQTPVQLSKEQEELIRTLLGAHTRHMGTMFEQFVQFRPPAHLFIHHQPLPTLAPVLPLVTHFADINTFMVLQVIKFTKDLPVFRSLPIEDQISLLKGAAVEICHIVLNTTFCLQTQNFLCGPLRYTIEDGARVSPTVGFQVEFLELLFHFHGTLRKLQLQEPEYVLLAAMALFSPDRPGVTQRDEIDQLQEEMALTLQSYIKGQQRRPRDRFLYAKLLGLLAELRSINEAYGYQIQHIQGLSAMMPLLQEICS
Tox21 Assay Protocol Summary: A double-stable (hCAR and CYP2B6-2.2kb) transfected cell line, derived from human hepatoma (HepG2) cells, was utilized for the duration of the quantitative high-throughput screens. The HepG2-CYP2B6-hCAR cells suspended in DMEM culture medium supplemented with 10% FBS, 5 ug/mL blasticidin, 0.5 mg/mL geneticin, 100 U/mL penicillin and 100 ug/mL streptomycin were dispensed at 2500 cells/4 uL/well in 1536-well white solid bottom plates using a Multidrop Combi. After the assay plates were incubated at 37 C/5% CO2 for 4 hrs, 23 nL of compounds at 15 concentrations (from 5-48 columns) or positive control (from 1 to 4 columns) were transferred to the assay plates using a Pintool station. One uL of CITCO, was added using a Flying Reagent Dispenser to generate a final concentration of 50 nM CITCO inside each well. After a 24 hr incubation period at 37 C/5% CO2, four uL of ONE-Glo reagent was added into the assay plates using a Flying Reagent Dispenser. After a 30 min incubation period at room temperature, the luminescence intensity in the assay plates was measured using a ViewLux plate reader.
Turning to `COc1ccc(C(c2ccc(OC)cc2)C(Cl)(Cl)Cl)cc1`, the Potency entry is “inactive”.
Same read-out and setting: in the case of `COc1cc(OC)c(OC)cc1C=O` it was “inactive”; in that of `ClC(Cl)=C(c1ccc(Cl)cc1)c1ccccc1Cl`, “inactive”; in that of `Cc1ccc(N(SC(F)(Cl)Cl)S(=O)(=O)N(C)C)cc1`, 27.3 µM (active).
Same read-out and setting: in the case of `O=C1OC(=O)c2c(Cl)c(Cl)c(Cl)c(Cl)c21` it was “inactive”.
Same read-out and setting: next, `OC(Cc1ccccc1Cl)(Cn1[nH]cnc1=S)C1(Cl)CC1` (stereo not given): “inactive”; `N#Cc1cc([N+](=O)[O-])ccc1N`: “inactive”; `Cc1nnc2n1-c1sc(CCc3ccc(CC(C)C)cc3)cc1C(c1ccccc1Cl)=NC2C` (stereo not given): “inactive”.
For `Brc1cc(Br)cc(Br)c1`, the Potency result is “inactive”.
The same measure, in the same setting: next, `Nc1ccc(Cl)cc1[N+](=O)[O-]`: “inactive”; `Cc1cc(C(C)(C)c2ccc(O)c(C)c2)ccc1O`: “inactive”.
Still for that read-out and setting: next, `CCN(CC)C(=O)Cl`: “inactive”.
Take `CO/C=C(/C(=O)OC)c1ccccc1Oc1cc(Oc2ccccc2C#N)ncn1`: the Potency result was “inactive”.
Take `CNC(=O)Oc1cc(C)c(SC)c(C)c1`: the Potency result was “inactive”.
Still for that read-out and setting: next, `Cc1cc(C)c(C(=O)P(=O)(c2ccccc2)c2ccccc2)c(C)c1`: “inactive”; `O=S(=O)(C(Cl)(Cl)Cl)C(Cl)(Cl)Cl`: 24.3 µM (active).
Still for that read-out and setting: in the case of `Oc1c(Cl)ccc(Cl)c1Cl` it was “inactive”.
Regarding `O=C1C(I)=CC(=C(c2cc(I)c(O)c(I)c2)c2ccccc2C(=O)O)C=C1I`, the Potency entry was “inactive”.
The same measure, in the same setting: in the case of `ClC1=C(Cl)[C@]2(Cl)[C@@H]3[C@@H](Cl)[C@H]4O[C@H]4[C@@H]3C1(Cl)C2(Cl)Cl` it was “inactive”.
For `Cc1ccc2nc3sc(=O)sc3nc2c1`, the activity, negative = inhibition is 67.8% [at 19 µM] (inactive).
Consider `Nc1ccc([N+](=O)[O-])cc1`, for which the Potency entry was “inactive”.
Same read-out and setting: next, `CN1CSC(=S)N(C)C1`: 3.84 µM (active) and 7.67 µM (active); `O=C(Nc1ccccc1-c1ccc(Cl)cc1)c1cccnc1Cl`: “inactive”; `CCOC(=O)C(O)(c1ccc(Cl)cc1)c1ccc(Cl)cc1`: “inactive”.
Still for that read-out and setting: next, `CC1(C)[C@H](C(=O)OCc2cccc(Oc3ccccc3)c2)[C@@H]1C=C(Cl)Cl`: “inactive”.
